Results: PubChem BioAssay AID624136 (Broad Institute, 2012)
Screen size: about 17,000 compounds; about 75 (0.4%) were called active.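 How the source made its calls: active means compounds whose four printed spots each glow above background more than chance allows, each with a p-value under 7%; inactive means the rest.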 For the sample, actives were picked, then their nearest neighbours and some compounds at random.

test system: mutant tumor protein p53 (GST-tagged), Homo sapiens; test: small molecules binding GST-tagged mutant p53 – biochemical, small molecule microarray, anti-GST fluorescence, primary screen (AID 624136)

outcome, inactive:
C[C@H]1CN([C@@H](C)CO)C(=O)c2cccc(NS(=O)(=O)c3ccccc3)c2O[C@@H]1CN(C)C(=O)Nc1ccc(C(F)(F)F)cc1, C[C@@H]1CN([C@H](C)CO)C(=O)Cc2cc(NC(=O)C3CC3)ccc2O[C@H]1CN(C)Cc1ccc2c(c1)OCO2, C[C@H]1CCCCO[C@H](CN(C)C(=O)Nc2ccccc2)[C@@H](C)CN([C@@H](C)CO)C(=O)c2cc(NC(=O)CCC(F)(F)F)ccc2O1, CC(C)NC(=O)Nc1ccc2c(c1)CC(=O)N([C@@H](C)CO)C[C@@H](C)[C@@H](CN(C)S(=O)(=O)c1ccccc1)O2, C[C@@H]1CN([C@@H](C)CO)C(=O)c2cccc(NC(=O)c3ccncc3)c2O[C@H]1CN(C)S(=O)(=O)c1ccc(F)cc1, C[C@H]1CN([C@@H](C)CO)C(=O)c2cccc(NS(=O)(=O)c3ccc(Cl)cc3)c2O[C@H]1CN(C)Cc1ccc2c(c1)OCO2, Cc1noc(C)c1NC(=O)N(C)C[C@@H]1Oc2ccc(NC(=O)Nc3ccc(F)cc3)cc2C(=O)N([C@H](C)CO)C[C@@H]1C, O=C1O[C@H](c2ccccc2)[C@H](c2ccccc2)N2[C@H]1[C@@H](C(=O)N1CCN(c3ncccn3)CC1)[C@]1(C(=O)Nc3ccccc31)[C@H]2c1ccc(OCCO)cc1, CC(=O)c1cccc(NC(=O)c2ccc(CNS(=O)(=O)c3ccc(C(C)(C)C)cc3)cc2)c1, C[C@@H]1CCCCO[C@@H](CN(C)Cc2ccc(C(=O)O)cc2)[C@H](C)CN([C@@H](C)CO)C(=O)c2cc(NC(=O)Nc3ccc(C(F)(F)F)cc3)ccc2O1, CCNc1nc(SCCOc2ccccc2)nc(N(C)C)n1, C[C@H](CO)N1C[C@H](C)[C@@H](CN(C)C(=O)Nc2ccccc2F)OCc2cn(nn2)CCCC1=O, C[C@H](CO)N1C[C@H](C)[C@@H](CN(C)C(=O)Nc2ccccc2)Oc2ccc(NC(=O)C3CC3)cc2CC1=O, Cc1cc(C(=O)Nc2cccc3c2O[C@@H](CN(C)C(=O)Nc2ccc(F)cc2)[C@H](C)CN([C@@H](C)CO)C3=O)n(C)n1, CC(C)NC(=O)Nc1ccc2c(c1)C(=O)N([C@@H](C)CO)C[C@H](C)[C@@H](CN(C)C(=O)Nc1ccc(F)cc1)OCCCC[C@H](C)O2, C[C@H]1CN([C@@H](C)CO)C(=O)c2cccc(NC(=O)C3CCOCC3)c2O[C@@H]1CN(C)C(=O)Nc1cccc2ccccc12, O=C1O[C@@H](c2ccccc2)[C@@H](c2ccccc2)N2[C@@H](c3ccccc3OCCO)[C@]3(C(=O)Nc4ccc(C#CC5(O)CCCCCC5)cc43)[C@@H](C(=O)N3CCCCCCC3)[C@H]12, C[C@H]1CN([C@@H](C)CO)C(=O)c2cccc(NC(=O)Nc3ccc(C(F)(F)F)cc3)c2O[C@H]1CN(C)C(=O)NC1CCCCC1, C[C@@H]1CN([C@@H](C)CO)C(=O)c2cc(NS(=O)(=O)c3ccccc3)ccc2O[C@@H](C)CCCCO[C@H]1CN(C)S(=O)(=O)c1cccs1
